High-throughput results: PubChem, National Center for Advancing Translational Sciences (NCATS)
Sampled rows, rich in hits. Any-hit rate of the full collection: about 21%.
CHX counter: affects cycloheximide protein synthesis inhibition readout, counter-screen; max response, %; cell reporter, cycloheximide protein synthesis inhibition counterscreen; 300,000 tested, 12% active; AID 2314; in the data active = max response mostly above about 13%, no sharp cut-off; inactive = mostly below about 14%; also: read at 38.3 µM for the half of the compounds with a filed dose; 0% is about no effect
Pf growth 96h: P. falciparum growth inhibition at 96 hours | Potency, µM (series often up to 28.7 µM), inactives show top-dose activity change, negative = inhibition, actives largely listed as inhibitors | P. falciparum luciferase reporter growth, 96 h | 320,000 tested, 6.9% active | AID 504834; also: potency is read from the fitted curve at half-maximal effect; % is scaled to controls: 0 for no effect and ±100 for the full control effect
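Erythrocytes infected with luciferase-expressing P. falciparum were dispensed at 2% hematocrit and 0.05% parasitemia (final), then incubated with compounds 96 hours at 37 C in 5% CO2. Luminescence after detection reagent addition reported growth.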
Pf growth 48h: P. falciparum growth inhibition at 48 hours (one generation) | P. falciparum luciferase growth in erythrocytes, 48 h | Potency, µM (series often up to 28.7 µM), for inactives: at the top dose activity change, negative = inhibition, actives largely listed as inhibitors | AID 504832 | 310,000 tested, 5.9% active; also: potency is read from the fitted curve at half-maximal effect; % is scaled to controls: 0 for no effect and ±100 for the full control effect
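A one-generation exposure of luciferase-tagged malaria parasites in RPMI 1640/Albumax erythrocyte culture, 37 C and 5% CO2. Inhibition is inferred from decreased luminescence after adding detection reagent.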
Shiga inhibitor: blocks Shiga toxin action in Vero cells | inhibition, % at 38.7 µM | Vero cells, Shiga toxin protein synthesis inhibition reporter | 290,000 tested, 9.2% active; in the data active = inhibition mostly above about 28%, no sharp cut-off; inactive = mostly below about 43%; also: 0% is about no effect
SARS PLpro yeast: SARS-CoV PLP inhibition in yeast. S. cerevisiae expressing SARS-CoV PLpro, growth rescue. Potency, µM (highest dose often 32.9 µM), without a hit: top-dose activity, positive = growth rescue, most hits filed as activators. 330,000 tested, 0.19% active. AID 485353; calls by dose curve; also: potency is read from the fitted curve at half-maximal effect; 0% is about no effect; nearly all actives have a fitted effect of over 55% in size
NS1 function inh: influenza NS1 inhibition; Potency, µM (highest dose often 46.1 µM), inactives show at the highest dose activity, positive = more growth; 270,000 tested, 0.4% active; AID 2326; calls by dose curve; also: potency is read from the fitted curve at half-maximal effect; actives are rising curves; nearly all actives have a fitted effect of over 50% in size
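OD600 was taken as the measure of yeast growth restored by compound in an NS1-expressing S. cerevisiae strain. Cells had been washed out of glucose medium and diluted 1:100 into galactose -URA medium, pH 6.0.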
Active calls of the source: *; i = inactive; u = inconclusive; x = not tested or not shown; [ ] = dose if it differs, or a comment. Unless noted, calls follow the shape of the dose curve; as a rule, active = well fitted inhibition curve with a large enough effect; inconclusive = small, poorly fitted or top-dose-only effect, or another doubt; inactive = no such curve, though single readings can be large or run the other way.

SMILES	CHX counter	Pf growth 96h	Pf growth 48h	Shiga inhibitor	SARS PLpro yeast	NS1 function inh
CC[C@H](C)[C@H](N)C(=O)N[C@@H](CCCNC(=N)N)C(=O)N[C@@H](CCC(N)=O)C(=O)NCC(=O)N1CCC[C@H]1C(=O)N[C@@H](CCCCN)C(=O)N[C@@H](CCC(=O)O)C(=O)N1CCC[C@H]1C(=O)N[C@@H](Cc1ccccc1)C(=O)N[C@@H](CCCNC(=N)N)C(=O)N[C@@H](CC(=O)O)C(=O)N[C@@H](Cc1ccc(O)cc1)C(=O)N[C@H](C(=O)N[C@@H](CC(=O)O)C(=O)N[C@@H](CCCNC(=N)N)C(=O)N[C@@H](Cc1ccccc1)C(=O)N[C@@H](Cc1ccc(O)cc1)C(=O)N[C@@H](CCCCN)C(=O)N[C@H](C(=O)N[C@@H](CC(C)C)C(=O)O)[C@@H](C)O)C(C)C	-2	x	x	11	x	x
CC(C)c1nccn1Cc1ccc(Cl)cc1Cl	x	x	x	x	x	-3%
Cc1csc2nc(O)c(C(=O)NCC3CCCO3)c(=O)n12 (stereo not given)	x	-4%	u	x	7%	x
CCCCOC(=O)c1ccc(NC(=O)c2c(Cl)ccc(Cl)c2OC)cc1	-2	5.2µM*	-1%	2	-45%	-16%
CN(C)c1ccc(/C=N/N2CCN(c3ccccn3)CC2)cc1	34*	10%	128%	91*	1%	-2%
O=c1[nH]c(=S)n(C2CC2)c(O)c1/C=N/Nc1ccccc1	24*	23%	-4%	65*	-23%	-8%
COc1ccccc1N1CCN(C(c2cccs2)C(C)NC(=O)c2ccco2)CC1 (stereo not given)	-3	u	u	2	1%	1%
CC1Sc2ccc(C(=O)NCc3cccc(C(F)(F)F)c3)cc2NC1=O (stereo not given)	x	-28%	u	x	-2%	x
COC(=O)C1=C(N)N(c2ccc(F)cc2)C2=C(C(=O)CCC2)C1c1ccc2c(c1)OCO2 (stereo not given)	-2	65%	10µM*	-2	1%	-5%
CCc1ccc(NC(=O)c2ccc(NC(=O)C3CCCO3)cc2)cc1 (stereo not given)	14*	u	15%	56*	-5%	-14%
O=C1COc2ccc(OCc3ccc(F)cc3)cc21	51*	31%	118%	101*	-19%	-59%
O=S(=O)(NC1CCN(S(=O)(=O)c2ccc3c(c2)OCCO3)C1)c1c(F)cccc1F (stereo not given)	2	1%	38%	17	-19%	x
Cc1cc(C)nc(SCc2ccc(F)cc2)n1	-2	5%	2%	4	0%	3%
COc1ccc(-c2cc(C(=O)Nc3ccc(C(N)=O)cc3)c3ccccc3n2)cc1OC	14*	3.7µM*	u	45	4%	x
CCC/C=N/NC(=O)CNC(=O)c1ccccc1Cl	5	6%	39%	5	-4%	5%
Cc1ccc(C)c(NS(=O)(=O)c2ccc(-c3ccc(=O)[nH]n3)o2)c1	-1	u	29%	-1	0%	-6%
O=C(Cn1cc(C(F)(F)F)cc(Cl)c1=O)NCc1ccc(Cl)cc1Cl	-3	u	u	-6	13%	16%
CCOC(=O)Nc1nc(-c2ccc(Cl)cc2Cl)cs1	24*	31%	25%	78*	-43%	0%
COc1cccc(N2C(=O)CN(Cc3cc(OC)c(OC)c(OC)c3)C2=S)c1	-2	-9%	0.33µM*	-3	-2%	6%
O=C1CCc2cc(NS(=O)(=O)c3ccccc3)cc3c2N1CC3	x	u	u	x	-21%	x
NC(=O)c1ccc(NC(=O)c2ccc3c(c2)OCO3)cc1	37*	128%	x	112	8%	3%
COc1ccc(Nc2c3c(nc4ccc(C)cc24)CCC3)cc1	-4	-2%	8.3µM*	-5	1%	-2%
CC1CCN(CCCNC(=O)C2CC(=O)N(C3CCCCCC3)C2)CC1 (stereo not given)	-1	53%	4%	-3	1%	2%
Cc1ccc(N=Nc2cc(C)ccc2N)cc1	38*	i	232%	50*	0%	-7%
C=CCNc1nc(-c2cccs2)c(CC(=O)O)s1	-2	-6%	1%	-1	0%	-38%
SMILES	CHX counter	Pf growth 96h	Pf growth 48h	Shiga inhibitor	SARS PLpro yeast	NS1 function inh
Cc1cc(Cl)c(OCCCCNC(C)(C)C)c(Br)c1	-6	60%	-17%	-11	-12%	-15%
O=C(/C=C/c1cccs1)N1CCC2(CC1)Oc1ccc(F)cc1C(=O)C21CC(c2ccccc2)=NO1 (stereo not given)	4	9.3µM*	10µM*	-1	1%	9%
CC(C)(C)NS(=O)(=O)c1ccc(NC(=O)C(Sc2ccccc2)c2ccccc2)cc1 (stereo not given)	2	u	u	-1	5%	19%
Cc1ccc(Oc2ncc(-c3ccc(Cl)cc3)cn2)cc1	6	27%	0%	-24	-26%	-4%
O=C(c1cc(F)ccc1F)C1CCCN(Cc2cc(Cl)ccc2O)C1 (stereo not given)	-1	u	4.1µM*	x	1%	-20%
COc1ccc(OC)c(-c2nn(-c3ccccc3)cc2C(=O)NCC(c2cccs2)N2CCOCC2)c1 (stereo not given)	x	u	u	x	-1%	x
CN(C(=O)c1ccno1)c1nnc(-c2ccccn2)s1	3	x	37%	22	-2%	-31%
COc1cnc(-c2cccc(C(F)(F)F)c2)nc1OC	-5	-7%	16%	9	-8%	x
CCOc1ccccc1CNCC1CCCO1 (stereo not given)	-4	u	9%	-6	-9%	-6%
COc1cnn(-c2cc(Oc3ccc(C)cc3)ncn2)c(=O)c1Cl	-1	-3%	x	-6	-6%	-8%
CCCCS(=O)(=O)NC1=NCN(Cc2ccco2)CN1	-2	1%	32%	-4	1%	-7%
C=C(C)CNC(=S)NNC(=O)CCn1c2cc(Cl)ccc2c2ccc(Cl)cc21	-2	82%	7.4µM*	-9	19%	u
CCN1CCN(Cc2ccc(C)cc2)CC1	-1	5.2µM*	4%	-10	11%	1%
O=C(COC(=O)c1ncc(Cl)c(Cl)c1Cl)NC1CCCCCC1	x	23%	35%	x	3%	x
O=c1[nH]c2ccc(Cl)cc2c(O)c1-c1ccccc1	27*	-10%	37%	78*	1%	-4%
CCCOc1cccc(C(=O)N/N=C/c2ccoc2)c1	31*	-28%	18%	28	-10%	-13%
COc1ccc(/C(C#N)=C/c2c(-c3ccc(Cl)cc3)nc3c(C)cccn23)cc1	-2	u	u	-18	-27%	-5%
CC(C)(C)Sc1ccc2nc3c(n2c1)CCCC3	15*	u	12µM*	35	u	-15%
CN1CCc2ccccc2[C@@H]1Cc1ccccc1NC(=O)c1sc2ccccc2c1Cl	x	x	x	x	x	8%
CN1CC[C@]23c4ccccc4N[C@H]1[C@]21CCN(C)[C@H]3Nc2ccccc21	x	27%	-15%	x	x	x
O=c1[nH]c(N/N=C/c2ccccc2)nc2ccccc12	43*	2%	-3%	72*	-4%	-19%
CCOC(=O)c1sc2nc(CC(=O)OC)nc(NCc3ccco3)c2c1C	-2	-23%	2.6µM*	7	-5%	-35%
